These results are taken from PubChem BioAssay (Tox21).

Assay [1] can be described thus: qHTS assay to identify small molecule agonists of the estrogen receptor alpha (ER-alpha) signaling pathway in the presence of an antagonist - cell viability counter screen (AID 1259386).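 Also: cells exposed to compounds for 22 h at 37 °C before the viability read; nearly all actives have a fitted effect of over 30% in size.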 Also: potency is read from the fitted curve at half-maximal effect. The procedure, abridged:
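Cell viability in VM7Luc4E2 cells (endogenous full-length ER-alpha) measured by CellTiter-Fluor fluorescence in the same wells as the luciferase screen. Cells pre-cultured 5 days in charcoal-stripped serum, then treated 22 h with compounds at 15 concentrations plus 10.0nM ICI-182,780.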
For orientation: Quantitative high-throughput screening tests each substance at several concentrations.

For assay [2], the target named is Progesterone receptor (Homo sapiens) (UniProt P06401). Kind of assay: qHTS assay to identify small molecule antagonists of the progesterone receptor (PR) signaling pathway (AID 1346795; active = well fitted inhibition curve with a large enough effect in the signal ratio in the repeat runs, not every such curve was filed as active; the % refers to the signal ratio; also: potency is read from the fitted curve at half-maximal effect). The procedure, abridged:
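HEK293T PR-UAS-bla reporter cells in charcoal-stripped serum (2%) received compound after a 6 hr settling period, followed by R5020 agonist at 1 nM final; 16 hr incubation preceded the FRET substrate step and fluorescence measurement.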

Assay [3] is described as follows: qHTS assay to identify small molecule antagonists of the progesterone receptor (PR) signaling pathway - cell viability counter screen (AID 1346798). Also: nearly all actives have a fitted effect of over 50% in size. Also: potency is read from the fitted curve at half-maximal effect. The procedure, abridged:
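Same-well multiplex: after 16 hr at 37C with compound and R5020 stimulation, HEK293T cells carrying a UAS-bla reporter received LiveBLAzer substrate (2 hr RT), then CellTiter-Glo (30 min RT) for luminescent viability.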

Assay [4] is described as follows: qHTS assay to identify small molecule antagonists of the TGF-beta/Smad signaling pathway - cell viability counter screen (AID 1346824). Also: nearly all actives have a fitted effect of over 50% in size. Also: potency is read from the fitted curve at half-maximal effect. In short, it runs like this:
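SBE-bla HEK 293T cells, incubated overnight, then compound plus 0.25 ng/mL TGF-beta1 (stock added) for 5 hr at 37 C. Viability was read in the same wells by CellTiter-Glo luminescence after 30 min at room temperature.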

A short description of assay [5]: qHTS assay to identify small molecule agonists of the TGF-beta/Smad signaling pathway - cell viability counter screen (AID 1346829). Also: nearly all actives have a fitted effect of over 45% in size. Also: potency is read from the fitted curve at half-maximal effect. In short, it runs like this:
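Compound-treated SBE-bla HEK 293T cells (5 hr, 37 C) were assessed for viability with CellTiter-Glo in parallel with the reporter read.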

The target in assay [6] is Thyrotropin-releasing hormone receptor (Homo sapiens) (UniProt P34981). Kind of assay: qHTS assay to identify small molecule antagonists of the thyrotropin-releasing hormone receptor (TRHR) signaling pathway (AID 1346877; active = well fitted inhibition curve with a large enough effect in the repeat runs, not every such curve was filed as active; also: potency is read from the fitted curve at half-maximal effect). In short, it runs like this:
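TRHR-expressing HEK293 cells loaded with calcium dye for 2 h at 37 C; compounds pre-incubated 5 min at room temperature before TRH challenge at 1 nM final. Intracellular calcium fluorescence read kinetically for 3 min; 15 concentrations in triplicate.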

The target is the same in assay [7]. Kind of assay: qHTS assay to identify small molecule agonists of the thyrotropin-releasing hormone receptor (TRHR) signaling pathway (AID 1346891; calls by dose curve; also: potency is read from the fitted curve at half-maximal effect; as to activation: series mostly up to about 58 µM). In short, it runs like this: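 Agonist-mode calcium mobilisation screen: TRHR-transfected HEK293 cells cultured overnight (18 h), dye-loaded for 2 h at 37 °C, exposed to compounds, and monitored by fluorescence for 3 min.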

Assay [8] is described as follows: qHTS assay to identify small molecule agonists of the TGF-beta/Smad signaling pathway (AID 1346859; active = well fitted activation curve with a large enough effect in the signal ratio in the repeat runs, not every such curve was filed as active; the % refers to the signal ratio; also: series mostly up to about 77 µM). In short, it runs like this: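 Smad-responsive beta-lactamase reporter cells (HEK 293T) received compounds from DMSO stocks after overnight attachment, were incubated 5 hr, then treated 2 hr with FRET substrate before dual-emission fluorescence measurement (405 nm excitation).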

A short description of assay [9]: qHTS assay to identify small molecule agonists of the progesterone receptor (PR) signaling pathway - cell viability counter screen (AID 1346799; calls by dose curve; also: nearly all actives have a fitted effect of over 45% in size; also: potency is read from the fitted curve at half-maximal effect). In short, it runs like this:
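Counter screen for cytotoxicity: compound-treated PR-UAS-bla HEK293T cells (16 hr, 37C, 5% CO2) were assayed with CellTiter-Glo, luminescence measured after 30 min at room temperature.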

Assay [10] concerns the target Progesterone receptor (Homo sapiens) (UniProt P06401). Kind of assay: qHTS assay to identify small molecule agonists of the progesterone receptor (PR) signaling pathway (AID 1346784; calls by dose curve; also: nearly all actives have a fitted effect of over 30% in size). In short, it runs like this: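 Agonist mode, quantitative HTS format in a HEK 293T line expressing a UAS-controlled beta-lactamase reporter; 16 hr compound exposure at 37C in 2% charcoal-stripped FBS, then LiveBLAzer B/G FRET fluorescence.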

The structures appear in SMILES notation. A number with no mark means an inactive call. Results filed as inconclusive are left out. Calls of active or inactive are those of the source. Unless noted, calls follow the shape of the dose curve; as a rule, active = well fitted curve in the direction sought with a large enough effect in the repeat runs; inconclusive = weak or mixed curves; inactive = no such curve, though single readings can be large; an effect the other way counts as inactive or inconclusive.

Progesterone receptor (Homo sapiens), sequence (P06401 whole entry, looked up): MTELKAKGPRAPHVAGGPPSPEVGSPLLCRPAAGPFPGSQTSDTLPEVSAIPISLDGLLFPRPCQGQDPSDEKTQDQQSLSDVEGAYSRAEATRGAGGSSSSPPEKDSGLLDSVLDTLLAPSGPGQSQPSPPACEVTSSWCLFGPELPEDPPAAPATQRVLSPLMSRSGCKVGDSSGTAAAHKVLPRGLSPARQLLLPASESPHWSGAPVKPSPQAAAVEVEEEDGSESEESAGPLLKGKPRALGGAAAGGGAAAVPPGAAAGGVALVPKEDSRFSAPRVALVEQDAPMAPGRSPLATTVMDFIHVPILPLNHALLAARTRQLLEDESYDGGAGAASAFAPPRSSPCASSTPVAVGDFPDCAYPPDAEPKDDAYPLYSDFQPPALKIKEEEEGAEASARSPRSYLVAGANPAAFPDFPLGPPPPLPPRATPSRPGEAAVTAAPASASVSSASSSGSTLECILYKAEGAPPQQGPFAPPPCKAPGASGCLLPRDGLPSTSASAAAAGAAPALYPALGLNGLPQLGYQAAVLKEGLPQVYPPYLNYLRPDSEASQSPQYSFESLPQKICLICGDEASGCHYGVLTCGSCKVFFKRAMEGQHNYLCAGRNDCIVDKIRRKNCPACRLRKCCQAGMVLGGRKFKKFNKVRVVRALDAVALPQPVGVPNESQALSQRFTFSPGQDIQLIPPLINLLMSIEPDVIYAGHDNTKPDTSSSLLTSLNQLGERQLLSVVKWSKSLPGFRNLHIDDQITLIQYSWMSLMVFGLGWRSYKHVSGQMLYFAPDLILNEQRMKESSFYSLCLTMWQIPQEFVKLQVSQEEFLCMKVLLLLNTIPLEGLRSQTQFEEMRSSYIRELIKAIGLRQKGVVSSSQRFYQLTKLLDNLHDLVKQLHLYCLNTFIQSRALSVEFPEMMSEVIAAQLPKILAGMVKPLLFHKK
Thyrotropin-releasing hormone receptor (Homo sapiens), sequence (P34981 whole entry, looked up): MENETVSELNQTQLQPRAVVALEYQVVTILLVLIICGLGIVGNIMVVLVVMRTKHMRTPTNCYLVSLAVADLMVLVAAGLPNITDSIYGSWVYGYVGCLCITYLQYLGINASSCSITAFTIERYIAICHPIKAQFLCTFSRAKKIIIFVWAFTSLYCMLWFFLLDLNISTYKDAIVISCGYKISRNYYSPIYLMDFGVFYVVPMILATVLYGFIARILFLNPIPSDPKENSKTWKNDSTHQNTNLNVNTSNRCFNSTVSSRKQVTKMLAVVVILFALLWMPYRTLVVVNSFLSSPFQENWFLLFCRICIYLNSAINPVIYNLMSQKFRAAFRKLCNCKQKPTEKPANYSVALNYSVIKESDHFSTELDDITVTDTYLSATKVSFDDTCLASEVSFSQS

As to `CCC[CH2][Sn]([CH2]CCC)([CH2]CCC)[O][Sn]([CH2]CCC)([CH2]CCC)[CH2]CCC`, the Potency in assay [1] was 0.475 µM (active); in [2], 0.752 µM (active); in [3], 1.68 µM (active); in assay [4], 1.51 µM (active); in assay [5], 1.51 µM (active); in assay [6] it was 1.05 µM (active). Moreover, in assay [7], the Potency was 1.35 µM (active).
`Cc1cc(C2CC2)nc(Nc2ccccc2)n1`: the Potency entry in assay [1], in assay [4] and in assay [5] was “inactive” each time. Moreover, in assay [2], the Potency was 30.6 µM (active).
Turning to `CCCCn1cc[n+](C)c1.[Cl][Fe-]([Cl])([Cl])[Cl]`, the Potency entry in [1], in assay [3], in assay [4] and in assay [5] was “inactive” throughout. Further, the outcome in [8] was inactive.
With `C[C@]12Cc3cn[nH]c3C[C@@H]1CC[C@@H]1[C@@H]2CC[C@@]2(C)[C@H]1CC[C@]2(C)O`, the Potency result in assay [1], in assay [4], in [5], in assay [6] and in assay [7] was “inactive” throughout. For the same compound, the Potency in assay [2] is 0.119 µM (active); in assay [3] it was 18.8 µM (active); in assay [9], 18.8 µM (active). The compound was called inactive in assay [8].
Take `O=c1[nH]c2cc(Cl)ccc2n1C1CCNCC1`: the Potency result in assay [1], in assay [2], in [3], in [4], in [5] and in [6] was “inactive” in each case. Further, the Potency result in [7] is “inactive”. For the same compound, in assay [8], the call was inactive.
Turning to `Clc1ccc(C2(Cn3cncn3)OCCO2)c(Cl)c1`, the Potency result in assay [1], in assay [10], in assay [5], in [6] and in assay [7] was “inactive” throughout. Further, the result in [8] was inactive.
Take `C1=CCC=C1`: the Potency result in assay [1], in [2], in assay [9], in assay [4] and in assay [5] was “inactive” each time. Besides, the result in assay [8] was inactive.
With `CC(O)C(=O)[O][Hg][c]1ccccc1` (stereo unspecified), the Potency in assay [1] is 12.2 µM (active); in assay [3], 4.86 µM (active); in [9] it was 4.86 µM (active); in assay [4], 9.77 µM (active); in assay [5] it was 17.4 µM (active).
Take `CN(C)c1ccc(N)cc1`: the Potency in assay [1] is 53.2 µM (active). The Potency result in assay [3], in [4], in assay [6] and in assay [7] was “inactive” in each case. Also, in assay [8], the call was inactive.
On to `O=C(N[C@@H]1N=C(c2ccccc2F)c2cccc3c2N(CC3)C1=O)c1cc2ccccc2[nH]1`, for which the Potency result in [1], in assay [3], in [4] and in assay [5] was “inactive” each time. The result in assay [8] was inactive. Moreover, in [7], the Potency is 12 µM (active).
With `N#CCCl`, the Potency result in [1], in assay [2], in [4] and in assay [5] was “inactive” throughout. Moreover, the compound was called inactive in assay [8].
On to `O=c1[nH]c(Cl)c(Cl)cc1Cl`, for which the Potency entry in assay [1], in assay [2], in assay [4], in [5], in assay [6] and in assay [7] was “inactive” in each case.
`Cc1c([N+](=O)[O-])c(C)c([N+](=O)[O-])c(C(C)(C)C)c1[N+](=O)[O-]`: the Potency result in assay [1], in assay [10], in [5], in assay [6] and in assay [7] was “inactive” each time. In [8], the result was inactive.
For `CCC[CH2][Sn]([CH2]CCC)([CH2]CCC)[CH2]CCC`, the Potency is 17.2 µM (active) in assay [1]; 24.3 µM (active) in [2]; 43.3 µM (active) in [3]; 38.9 µM (active) in assay [4]; 38.9 µM (active) in [5]. Besides, the Potency result in [6] and in [7] was “inactive” in each case.
With `CC(Cc1ccccc1)N(C)Cc1ccco1` (stereo unspecified), the Potency result in assay [1], in assay [4], in assay [5], in assay [6] and in assay [7] was “inactive” throughout. In assay [8], the call was inactive.
Regarding `O=[N+]([O-])c1cc(C(F)(F)F)c(Cl)c([N+](=O)[O-])c1Nc1ncc(C(F)(F)F)cc1Cl`, the Potency is 30.6 µM (active) in [1]; 24.3 µM (active) in [3]; 27.3 µM (active) in assay [9]; 30.9 µM (active) in assay [4]; 43.6 µM (active) in assay [5]; 15.1 µM (active) in [6]. In addition, in assay [7], the Potency result is “inactive”.
For `[Cl-].[Cl-].[Cl-].[Yb+3]`, the Potency entry in assay [1], in [2], in assay [3], in assay [4] and in assay [5] was “inactive” in each case. The compound was called inactive in assay [8].
As to `N#Cc1c2ccccc2cc2ccccc12`, the Potency result in [1], in assay [9], in [4] and in assay [5] was “inactive” throughout.
Turning to `CCC(OC(C)=O)C(CC(C)NC)(c1ccccc1)c1ccccc1` (stereo unspecified), the Potency result in [1], in [5], in assay [6] and in assay [7] was “inactive” in each case. Further, the Potency in [2] and in [3] was 54.9 µM (active) each time. Moreover, in assay [8], the result was inactive.
Consider `CSSC`, for which the Potency result in assay [1], in assay [10], in assay [5], in assay [6] and in assay [7] was “inactive” each time.
`CCCCCCC[CH2][Sn]([Cl])([Cl])[CH2]CCCCCCC`: the Potency entry in [1], in assay [4], in [5], in [6] and in assay [7] was “inactive” throughout. The outcome in assay [8] was inactive.
Take `[Cl][Hg][c]1ccccc1`: the Potency is 17.2 µM (active) in [1], 3.06 µM (active) in [3], 3.06 µM (active) in assay [9] and 17.4 µM (active) in [5].
With `CC#C[C@]1(O)CC[C@H]2[C@@H]3C[C@H](C)C4=CC(=O)CC[C@]4(C)[C@H]3CC[C@@]21C`, the Potency entry in assay [1], in assay [2], in [4], in assay [5], in assay [6] and in [7] was “inactive” each time. In assay [8], the compound was called inactive.
`N#CC(C#N)=NNc1cccc(Cl)c1`: the Potency in assay [1] was 21.7 µM (active); in [2], 13.7 µM (active). In addition, the Potency entry in assay [5], in assay [6] and in assay [7] was “inactive” each time.
On to `C=CC(=O)[O][Sn]([CH2]CCC)([CH2]CCC)[CH2]CCC`, for which the Potency was 10.9 µM (active) in [1]; 4.33 µM (active) in assay [3]; 2.45 µM (active) in assay [4]; 1.95 µM (active) in assay [5]; 13.5 µM (active) in [6]; 17.4 µM (active) in assay [7].
As for `Cc1ccc([N+](=O)[O-])[c]2c1[O][Hg]2`, the Potency in assay [1] is 29.8 µM (active); in assay [3] it was 4.22 µM (active); in [9], 5.31 µM (active); in [4], 19 µM (active); in assay [5], 23.9 µM (active). In addition, the compound was classed as inactive in assay [8].
As for `CCOP(=O)(OCC)Oc1nc(Cl)c(Cl)cc1Cl`, the Potency result in [1], in assay [3], in assay [4], in assay [5], in assay [6] and in assay [7] was “inactive” each time. The Potency in [2] is 5.42 µM (active). In addition, the compound was classed as inactive in assay [8].
Consider `CCCCn1cc[n+](C)c1` (tested in a mixture with another compound), for which the Potency result in [1], in assay [3], in assay [9], in [4] and in assay [5] was “inactive” in each case. The outcome in [8] was inactive.
Take `Oc1cccc(Cl)c1Cl`: the Potency result in assay [1], in assay [4], in assay [5], in assay [6] and in [7] was “inactive” throughout. For the same compound, the Potency in [9] is 27.4 µM (active). For the same compound, the outcome in assay [8] was inactive.
